# Source: PubChem BioAssay (NCATS)
# Results filed as inconclusive are left out. Unmarked numbers belong to inactive results. Calls of active or inactive are those of the source. Calls come from the whole dose curve; as a rule, active = well fitted cell-killing curve with a large enough effect; inconclusive = small, poorly fitted or top-dose-only effect, or effect the other way; inactive = flat fitted curve, though single readings scatter. Where a SMILES comes first, the peptide text is derived from it. [ ]: non-standard residue; d: D form. ξ: configuration not given here. ξTyr(βOH) = NC(C(=O)O)C(O)c1ccc(O)cc1
# Tested on: Hek293T
# Test: Primary qHTS to identify gynecologic anti-cancer compounds using libraries of approved drugs and bioactive compounds (AID 1345084); note: nearly all actives have a fitted effect of over 55% in size
# Conditions: Gynecologic cancer cell panel viability, ATPlite luminescence, 48 h, control line for the selectivity index; series mostly up to 57.5 µM; activity change, negative = cytotoxicity: at the top concentration
# How it was run: (§1)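 48 h compound exposure at 37 C, 5% CO2; five-point qHTS. ATPlite luminescence readout of cell ATP.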
# % is set by controls: 0 for no effect and ±100 for the full control effect; potency is the fitted concentration of half-maximal effect.
SMILES,"activity change, negative = cytotoxicity",Potency
CC(=C\C(C)O)/C=C(\C)C(=O)CC1CC(CC(N)=O)CC(=O)O1 (configuration not stated),-16.8% [at 38.5 µM],
CC(=O)OCC1=CCC2C(C)(C)CCCC2(C)C12CCC(C)(CC(=O)O)O2 (configuration not stated),2.71% [at 38.5 µM],
C[C@H]1CC[C@H]2[C@@H](C=C[C@@](C)(O)[C@]2(C)C(=O)CCO)C1,1.99%,
CC1=C(CO)CC(C(C)C2CCC3C4CC=C5CC(OC6OC(COC7OC(CO)C(O)C(O)C7O)C(O)C(O)C6O)CC(O)C5(C)C4CCC23C)OC1=O (configuration not stated),1.07% [at 25.3 µM],
CC(=O)c1c(C)cccc1O[C@@H]1O[C@H](CO)[C@@H](O)[C@H](O)[C@H]1O,-1.24% [at 38.5 µM],
C/C1=C\CC[C@]2(C)O[C@H]2C(=O)c2c(C)coc2C1,,10 µM (active)
CNc1nc(C)nc(N[C@H]2CCC[C@@H](C(=O)NCc3ccc(C#N)cc3C(F)(F)F)C2)n1,0.17%,
CC(=O)O[C@@H]1[C@@H](O)[C@H](C)O[C@@H](O[C@H]2[C@@H]3C=CO[C@@H](O[C@@H]4O[C@H](CO)[C@@H](O)[C@H](O)[C@H]4OC(C)=O)[C@@H]3[C@@]3(CO)O[C@@H]23)[C@@H]1OC(=O)/C=C/c1ccc(O)cc1,7.4% [at 25.3 µM],
CCC1=C(C)C(=O)C(C)CC12C(=O)CCC2C(=O)O (configuration not stated),-1.5%,
Nc1ncnc2c1c(COc1cccc(Cl)c1)nn2C1CCOCC1,-1.18%,
CC1(C)CC[C@]2(C(=O)O[C@@H]3O[C@H](CO)[C@@H](O)[C@H](O)[C@H]3O)CC[C@]3(C)C(=CCC4[C@@]5(C)CC[C@H](O[C@@H]6O[C@H](C(=O)O)[C@@H](O[C@@H]7O[C@H](CO)[C@@H](O)[C@H](O)[C@H]7O)[C@H](O)[C@H]6O[C@@H]6O[C@H](CO)[C@@H](O)[C@H](O)[C@H]6O)C(C)(C)C5CC[C@]43C)C2C1 (some centres not stated),0.105% [at 11.6 µM],
C=C(C(=O)OC)[C@]12O[C@@](C)(CC[C@@]3(O)/C(=C\C)C(=O)O[C@]3(C)C[C@@H]1OC(=O)C(CO)CN1CCCC1C(=O)O)CC2=O (some centres not stated),0.0685% [at 25.3 µM],
COc1cc(/C=C/C(=O)O[C@H]2[C@@H]3C=CO[C@@H](O[C@@H]4O[C@H](CO)[C@@H](O)[C@H](O)[C@H]4O)[C@@H]3[C@@]3(CO)O[C@@H]23)ccc1O,0.967% [at 25.3 µM],
COC1OC(=O)C2=C1C1(C)CCCC(C)(C)C1CC2O (configuration not stated),-3.54%,
C/C1=C\CC(C)(C)/C=C/C/C(C(=O)O)=C/CC1,-4.2%,
CC1CCC2(NC1)OC1C(O)C3C4CCC5CC(O[C@@H]6O[C@H](CO)[C@@H](O)[C@H](O)[C@H]6O[C@@H]6O[C@@H](C)[C@H](O)[C@@H](O)[C@H]6O)CCC5(C)C4CCC3(C)C1C2C (some centres not stated),2.1% [at 25.3 µM],
O=C(O)/C=C/c1ccc2occc2c1O[C@@H]1O[C@H](CO)[C@@H](O)[C@H](O)[C@H]1O,7.67% [at 38.5 µM],
C=C(COC(=O)CC(C)C)C1Cc2cc(C(C)=O)ccc2O1 (configuration not stated),3.52%,
COc1cc(C2CC(=O)Nc3c2cc(Br)c2ccccc32)cc(OC)c1OC (configuration not stated),-0.114%,
CCC(C)C(=O)OC[C@H]1O[C@H](O[C@H]2O[C@H](CO)[C@@H](O)[C@H](O)[C@H]2O)[C@H](O)[C@@H](O)[C@@H]1O (some centres not stated),7.45% [at 25.3 µM],
COC(=O)C1=CO[C@@H](O[C@@H]2O[C@H](CO)[C@@H](O)[C@H](O)[C@H]2O)[C@@H]2[C@@H](C)[C@@H](O)C(O)[C@H]12 (some centres not stated),-1.29% [at 25.3 µM],
CCCC1=CC2=C(CO1)C(=O)C(C)(O)C(OC(=O)c1c(C)cc(OC)cc1O)C2 (configuration not stated),-0.489% [at 25.3 µM],
C=C(CC/C=C(\C)C(=O)O)C1(O)CC=C(C)CC1 (configuration not stated),-2.79%,
COc1ccc(C2(O)c3ccccc3NC(=O)C2OC)cc1 (configuration not stated),8.02%,

# Tested on: JEG-3
# Test: as above
# Conditions: Gynecologic cancer cell panel viability, ATPlite luminescence, 48 h; series mostly up to 57.5 µM; activity change, negative = cytotoxicity: at the top concentration
# How it was run: as §1
row,SMILES,"activity change, negative = cytotoxicity"
1,NC1(c2ccc(NC(=O)c3ccnc(-c4cc(C(=O)O)ccn4)c3)cc2)CC1,-6.32%
2,CCCC/C=C\CCCCCc1cc(=O)c2ccccc2n1C,3.15% [at 38.5 µM]
3,COCc1c(O)c(C(=O)O)c(C)c2c1OC(=O)c1c(C)cc(O)c(CO)c1O2,3.18% [at 38.5 µM]
4,C/C=C/C=C/C1=C2C(=O)C3(C)C4C(C(=O)CC(O)/C=C/C)=C(O1)C1(C)C2C2(C)OC1(O)C4(C)OC23O (configuration not stated),1.8% [at 25.3 µM]
5,CC12CC(O)C(O)C=C1c1cc(O)cc(O)c1C(=O)O2 (configuration not stated),-3.72%
6,C=C1C2(C)CC3C4(C)C=CC(=O)OC(C)(C)C4CCC3(C)C1(C(=O)OC)C(=O)C(C)(O)C2=O (configuration not stated),-4.78% [at 25.3 µM]
7,CC1(C)[C@H]2C[C@H](C/C=C\CCCC(=O)O)[C@@H](NC(=O)c3csc4ccc(O)cc34)[C@@H]1C2,9.91%
8,CC(C)c1ccc2c(c1)CCC1[C@](C)(C(=O)O)CCC[C@]21C (some centres not stated),2.67%
9,C[C@@H]1O[C@@H](OC(=O)Cc2ccccc2)[C@H](O)[C@H](O)[C@H]1O,6.73%
10,Cn1cc(-c2c[nH]c3ncnc(N4CCOCC4)c23)cn1,16.7%
11,CC(C)C1NC(=O)C(CC2(O)c3ccccc3N3C(=O)C(Cc4ccccc4)NC32)NC1=O (configuration not stated),18.8% [at 25.3 µM]
12,C[C@@]12CC3(S(=O)(=O)O)OC(O1)[C@]1(COC(=O)c4ccccc4)[C@H]3C[C@]21O[C@@H]1O[C@H](CO)[C@@H](O)[C@H](O)[C@H]1O,-11.8% [at 25.3 µM]
13,CC(C)C1NC(=O)CNC(=O)C2CCCN2C(=O)C(Cc2c[nH]c3ccccc23)NC(=O)CNC(=O)C(C(O)c2ccc(O)cc2)NC(=O)CNC1=O (configuration not stated) (cyclo(G[ξTyr(βOH)]GWPGV); configuration not given here),7.51% [at 25.3 µM]
14,CC(=C\C(C)O)/C=C(\C)C(=O)CC1CC(CC(N)=O)CC(=O)O1 (configuration not stated),-3.99% [at 38.5 µM]
15,CC1=C(CO)CC(C(C)C2CCC3C4CC=C5CC(OC6OC(COC7OC(CO)C(O)C(O)C7O)C(O)C(O)C6O)CC(O)C5(C)C4CCC23C)OC1=O (configuration not stated),-1.04% [at 25.3 µM]
16,CC(=O)c1c(C)cccc1O[C@@H]1O[C@H](CO)[C@@H](O)[C@H](O)[C@H]1O,-11.8% [at 38.5 µM]
17,CNc1nc(C)nc(N[C@H]2CCC[C@@H](C(=O)NCc3ccc(C#N)cc3C(F)(F)F)C2)n1,0.596%

row,SMILES,"activity change, negative = cytotoxicity"
1,CC(=O)O[C@@H]1[C@@H](O)[C@H](C)O[C@@H](O[C@H]2[C@@H]3C=CO[C@@H](O[C@@H]4O[C@H](CO)[C@@H](O)[C@H](O)[C@H]4OC(C)=O)[C@@H]3[C@@]3(CO)O[C@@H]23)[C@@H]1OC(=O)/C=C/c1ccc(O)cc1,-6.4% [at 25.3 µM]
2,CCC1=C(C)C(=O)C(C)CC12C(=O)CCC2C(=O)O (configuration not stated),-5.55%
3,Nc1ncnc2c1c(COc1cccc(Cl)c1)nn2C1CCOCC1,-6.88%
4,CC1(C)CC[C@]2(C(=O)O[C@@H]3O[C@H](CO)[C@@H](O)[C@H](O)[C@H]3O)CC[C@]3(C)C(=CCC4[C@@]5(C)CC[C@H](O[C@@H]6O[C@H](C(=O)O)[C@@H](O[C@@H]7O[C@H](CO)[C@@H](O)[C@H](O)[C@H]7O)[C@H](O)[C@H]6O[C@@H]6O[C@H](CO)[C@@H](O)[C@H](O)[C@H]6O)C(C)(C)C5CC[C@]43C)C2C1 (some centres not stated),18.6% [at 11.6 µM]
5,C=C(C(=O)OC)[C@]12O[C@@](C)(CC[C@@]3(O)/C(=C\C)C(=O)O[C@]3(C)C[C@@H]1OC(=O)C(CO)CN1CCCC1C(=O)O)CC2=O (some centres not stated),-10.4% [at 25.3 µM]
6,COc1cc(/C=C/C(=O)O[C@H]2[C@@H]3C=CO[C@@H](O[C@@H]4O[C@H](CO)[C@@H](O)[C@H](O)[C@H]4O)[C@@H]3[C@@]3(CO)O[C@@H]23)ccc1O,3.86% [at 25.3 µM]
7,COC1OC(=O)C2=C1C1(C)CCCC(C)(C)C1CC2O (configuration not stated),2.27%
8,CC1CCC2(NC1)OC1C(O)C3C4CCC5CC(O[C@@H]6O[C@H](CO)[C@@H](O)[C@H](O)[C@H]6O[C@@H]6O[C@@H](C)[C@H](O)[C@@H](O)[C@H]6O)CCC5(C)C4CCC3(C)C1C2C (some centres not stated),3.59% [at 25.3 µM]
9,O=C(O)/C=C/c1ccc2occc2c1O[C@@H]1O[C@H](CO)[C@@H](O)[C@H](O)[C@H]1O,3.57% [at 38.5 µM]
10,C=C(COC(=O)CC(C)C)C1Cc2cc(C(C)=O)ccc2O1 (configuration not stated),-25.1%
11,COc1cc(C2CC(=O)Nc3c2cc(Br)c2ccccc32)cc(OC)c1OC (configuration not stated),16.7%
12,CCC(C)C(=O)OC[C@H]1O[C@H](O[C@H]2O[C@H](CO)[C@@H](O)[C@H](O)[C@H]2O)[C@H](O)[C@@H](O)[C@@H]1O (some centres not stated),-0.0973% [at 25.3 µM]
13,COC(=O)C1=CO[C@@H](O[C@@H]2O[C@H](CO)[C@@H](O)[C@H](O)[C@H]2O)[C@@H]2[C@@H](C)[C@@H](O)C(O)[C@H]12 (some centres not stated),3.21% [at 25.3 µM]
14,CCCC1=CC2=C(CO1)C(=O)C(C)(O)C(OC(=O)c1c(C)cc(OC)cc1O)C2 (configuration not stated),-1.63% [at 25.3 µM]
15,C=C(CC/C=C(\C)C(=O)O)C1(O)CC=C(C)CC1 (configuration not stated),0.217%
16,COc1ccc(C2(O)c3ccccc3NC(=O)C2OC)cc1 (configuration not stated),-3.21%
